The values below come from PubChem BioAssay (Tox21).

“And” between values parts separate entries of the source, which are not always exact repeats. Identical values can stand only once. Results filed as inconclusive are left out. The source holds several records for some structures; these can differ, active in one and inactive in another. The source made the active and inactive calls. Unless noted, calls follow the shape of the full dose curve.

Test [1] is described as follows: Nuclear factor erythroid 2-related factor 2/antioxidant responsive element (Nrf2/ARE) small molecule agonists: luciferase reporter gene qHTS assay in human keratinocytes (AID 1919969). Also: nearly all actives have a fitted effect of over 35% in size. Also: potency is read from the fitted curve at half-maximal effect. For orientation: Reporter assays use an easily measured gene product as a stand-in for the process of interest.
The target of test [2] is Gonadotropin-releasing hormone receptor (Homo sapiens) (UniProt P30968). Description: Human gonadotropin-releasing hormone receptor (GnRHR) small molecule agonists, calcium flux assay in GnRHR-HEK293 cells (AID 1920063). Also: nearly all actives have a fitted effect of over 35% in size. Also: potency is read from the fitted curve at half-maximal effect. An outline of the steps:
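Agonist mode: compounds at 15 concentrations, in triplicate, went onto calcium dye-loaded GnRHR-HEK293 cells. Intracellular calcium was then followed as 480/540 nm fluorescence at 1 s intervals over 3 min.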
For orientation: Calcium assays in cells follow changes in intracellular calcium, usually with a dye or a luminescent sensor.

In test [3] the target is KiSS-1 receptor (Homo sapiens) (UniProt Q969F8). Nature of the test: Human kisspeptin (KISS1R) small molecule agonists, calcium flux assay in KISS1R-HEK293 cells (AID 1920064; active = well fitted activation curve with a large enough effect in the repeat runs; also: potency is read from the fitted curve at half-maximal effect). An outline of the steps: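 Agonist mode: intracellular calcium rise tracked at 1 s intervals over 3 min (480/540 nm) immediately after compound addition to dye-loaded KISS1R-HEK293 stable cells. Each compound tested at 15 concentrations in triplicate.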
KiSS-1 receptor (Homo sapiens), sequence (Q969F8 whole entry, looked up): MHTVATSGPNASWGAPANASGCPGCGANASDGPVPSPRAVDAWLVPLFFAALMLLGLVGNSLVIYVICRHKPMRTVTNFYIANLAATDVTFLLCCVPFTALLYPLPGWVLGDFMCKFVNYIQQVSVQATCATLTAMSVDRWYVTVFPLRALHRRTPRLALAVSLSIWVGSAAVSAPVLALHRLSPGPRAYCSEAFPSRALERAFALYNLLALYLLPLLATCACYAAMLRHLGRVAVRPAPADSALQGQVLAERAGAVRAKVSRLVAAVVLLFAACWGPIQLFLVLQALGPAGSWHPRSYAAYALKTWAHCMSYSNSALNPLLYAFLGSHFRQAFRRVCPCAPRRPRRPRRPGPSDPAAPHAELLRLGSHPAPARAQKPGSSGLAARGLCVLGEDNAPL

Test [4] in a line: G protein-coupled receptor (GPCR) small molecule agonists, calcium flux assay: HEK293 wild type cell line counter screen (AID 1920065). Also: potency is read from the fitted curve at half-maximal effect. An outline of the steps:
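Calcium flux counter screen: compound added in agonist mode at 15 concentrations in triplicate to dye-loaded parental HEK293 cells. Fluorescence (480/540) read kinetically for 3 min; ATP served as positive control.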

Test [5] can be described thus: p53 small molecule agonists, cell-based qHTS assay with rat liver microsomes (AID 1963578). An outline of the steps:
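Agonist mode in p53RE-bla reporter cells, with compounds co-incubated 16 h at 37 C alongside 0.5 mg/mL rat liver microsomes and 0.5 mg/mL NADPH (final), followed by a 2 h LiveBLAzer detection step.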
(In general: qHTS replaces the single test concentration by a dilution series.)

A short description of test [6]: p53 small molecule agonists, cell-based qHTS assay with human liver microsomes: qHTS cell viability counter screen (AID 1963579). Also: nearly all actives have a fitted effect of over 45% in size. Also: potency is read from the fitted curve at half-maximal effect. In short, it runs like this:
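Metabolically activated exposure: compounds, human liver microsomes and NADPH (0.5 mg/mL final apiece) were added to p53RE-bla cells seeded 5 h earlier, left 16 h at 37 C, and then assessed for viability by CellTiter-Glo luminescence.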

Test [7] can be described thus: p53 small molecule agonists, cell-based qHTS assay with rat liver microsomes: qHTS cell viability counter screen (AID 1963580). Also: nearly all actives have a fitted effect of over 45% in size. In short, it runs like this: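 After the beta-lactamase ratio was read, CellTiter-Glo was added to the same wells and luminescence measured at 30 min; cells had been treated 16 h at 37 C with compounds, rat liver microsomes and NADPH (0.5 mg/mL final each).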

The target of test [8] is 5-hydroxytryptamine receptor 2A (Homo sapiens) (UniProt P28223). Description: 5-hydroxytryptamine receptor 2A (HTR2A) small molecule agonists, cell-based qHTS assay (AID 1963587). Also: nearly all actives have a fitted effect of over 30% in size. Also: potency is read from the fitted curve at half-maximal effect. In short, it runs like this:
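CHO cells stably expressing human HTR2A, plated 18 h, loaded with calcium dye 1 h at 37 C. Agonist mode: compounds added and intracellular calcium fluorescence recorded kinetically for 2 min at 1 sec intervals.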

In test [9] the target is Muscarinic acetylcholine receptor M1 (Homo sapiens) (UniProt P11229). Nature of the test: Cholinergic receptor muscarinic 1 (CHRM1) small molecule antagonists, cell-based qHTS assay (AID 1963588). Also: nearly all actives have a fitted effect of over 40% in size. In short, it runs like this: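 Compounds were tested at 15 concentrations in three independent runs. Dye-loaded CHRM1-CHO cells were exposed 5 min at room temperature before stimulation by acetylcholine added at 50nM. Intracellular calcium was read kinetically on FDSS for 3 min.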
Muscarinic acetylcholine receptor M1 (Homo sapiens), sequence (P11229 whole entry, looked up): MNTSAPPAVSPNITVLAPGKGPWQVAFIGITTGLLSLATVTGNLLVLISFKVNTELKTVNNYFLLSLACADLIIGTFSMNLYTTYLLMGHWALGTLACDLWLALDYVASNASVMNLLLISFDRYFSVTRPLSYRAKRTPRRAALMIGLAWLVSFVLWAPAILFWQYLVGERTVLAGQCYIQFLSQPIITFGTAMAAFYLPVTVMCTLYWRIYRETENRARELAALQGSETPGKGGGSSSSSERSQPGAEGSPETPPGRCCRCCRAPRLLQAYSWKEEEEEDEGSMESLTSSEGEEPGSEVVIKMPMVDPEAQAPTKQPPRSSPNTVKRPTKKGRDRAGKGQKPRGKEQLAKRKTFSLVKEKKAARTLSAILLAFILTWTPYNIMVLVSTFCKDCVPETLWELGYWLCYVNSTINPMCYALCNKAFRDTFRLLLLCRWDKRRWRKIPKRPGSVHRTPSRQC

Test [10] has the same target. Nature of the test: Cholinergic receptor muscarinic 1 (CHRM1) small molecule agonists, cell-based qHTS assay (AID 1963589). Also: nearly all actives have a fitted effect of over 35% in size. Also: potency is read from the fitted curve at half-maximal effect. An outline of the steps:
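Agonist-mode calcium-flux screen: compounds at 15 concentrations, three independent runs, were pin-transferred onto dye-loaded human CHRM1-CHO cells. Fluorescence was then recorded kinetically every second over minutes.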

The nature of test [11]: cAMP Responsive Elements (CRE) small molecule agonists, cell-based qHTS assay (AID 1963590). An outline of the steps:
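Agonist mode: compound added to CRE-bla HEK 293T cells (2,000/well, 18 h after plating) for 3 h at 37 C/5% CO2. Reporter activity detected via FRET beta-lactamase substrate, 2 h room-temperature loading.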

Test [12] is described as follows: cAMP Responsive Elements (CRE) small molecule antagonists, cell-based qHTS assay (AID 1963591; active = well fitted inhibition curve with a large enough effect in the signal ratio in the repeat runs, not every such curve was filed as active; the % refers to the signal ratio). An outline of the steps: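 Antagonist mode: compounds are added alongside the adenylyl cyclase activator NKH477 (0.25 uM final) to CRE-bla HEK293T cells for 3 h. LiveBLAzer FRET substrate, 2 h at room temperature, reports bla expression.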
Test [13] concerns the target Beta-2 adrenergic receptor (Homo sapiens) (UniProt P07550). Nature of the test: Adrenergic beta2 receptor (ADRB2) small molecule antagonists, cell-based qHTS assay (AID 1963592). Also: nearly all actives have a fitted effect of over 50% in size. Also: potency is read from the fitted curve at half-maximal effect. In short, it runs like this:
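Assay format: CHO-ADRB2 cells, 18-20hr seeding at 37C/5% CO2, then compound plus 1nM isoproterenol agonist mix for 0.5hr RT. Homogeneous time-resolved fluorescence cAMP detection after 1hr, expressed as 665/615 nm ratio.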

Test [14] addresses D(2) dopamine receptor (Homo sapiens) (UniProt P14416). Description: Dopamine D2 receptor (DRD2) small molecule agonists, cell-based qHTS assay (AID 1963594). Also: nearly all actives have a fitted effect of over 35% in size. In short, it runs like this: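 HEK293 cells stably expressing human DRD2, pre-treated with PDE inhibitor Ro20-1724 (0.1 mM final) and compound 10 min at room temperature, then stimulated with NKH477 (200nM […]) for 30 min. cAMP read by HTRF (665/620 nm).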

Test [15] can be described thus: p53 small molecule agonists, cell-based qHTS assay: qHTS cell viability counter screen (AID 1963581). Also: nearly all actives have a fitted effect of over 45% in size. An outline of the steps: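 Counter screen read by CellTiter-Glo luminescence (ATP content, 30 min at room temperature), run in the same wells as the beta-lactamase reporter read. HCT-116 p53RE-bla cells saw compounds for 16 h at 37 C.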
Test [16] addresses 5-hydroxytryptamine receptor 2A (Homo sapiens) (UniProt P28223). Nature of the test: 5-hydroxytryptamine receptor 2A (HTR2A) small molecule antagonists, cell-based qHTS assay (AID 1963586). Also: nearly all actives have a fitted effect of over 45% in size. An outline of the steps: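 CHO cells stably expressing human HTR2A were plated for 18 h at 37 C, then loaded with calcium dye for 1 h. Compounds were preincubated 5 min at room temperature before DOI (4 nM solution) was added. Kinetic fluorescence was read for 3 min.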

In test [17] the target is Beta-2 adrenergic receptor (Homo sapiens) (UniProt P07550). Description: Adrenergic beta2 receptor (ADRB2) small molecule agonists, cell-based qHTS assay (AID 1963593).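 Also: CHO cells stably overexpressing human ADRB2.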 In short, it runs like this:
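CHO cells stably over-expressing ADRB2 were plated overnight at 37C, then dosed with compounds plus a stimulation mix containing 100uM IBMX and 25uM Ro-20-1724 for 0.5hr at room temperature. cAMP was measured by HTRF competition, 1hr.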

Test [18] has as its target D(2) dopamine receptor (Homo sapiens) (UniProt P14416). Description: Dopamine D2 receptor (DRD2) small molecule antagonists, cell-based qHTS assay (AID 1963595; active = well fitted inhibition curve with a large enough effect in the signal ratio in the repeat runs, with a control signal flat; the % refers to the signal ratio). In short, it runs like this:
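Cells were plated and grown for 24 h at 37 °C. Ro20-1724 (0.1 mM final) went in first, then compound for 10 min. NKH477 (200 nM) with quinpirole (12 nM) followed for 30 min at RT, then HTRF detection reagents for 1 h.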

5-hydroxytryptamine receptor 2A (Homo sapiens), sequence (P28223 whole entry, looked up): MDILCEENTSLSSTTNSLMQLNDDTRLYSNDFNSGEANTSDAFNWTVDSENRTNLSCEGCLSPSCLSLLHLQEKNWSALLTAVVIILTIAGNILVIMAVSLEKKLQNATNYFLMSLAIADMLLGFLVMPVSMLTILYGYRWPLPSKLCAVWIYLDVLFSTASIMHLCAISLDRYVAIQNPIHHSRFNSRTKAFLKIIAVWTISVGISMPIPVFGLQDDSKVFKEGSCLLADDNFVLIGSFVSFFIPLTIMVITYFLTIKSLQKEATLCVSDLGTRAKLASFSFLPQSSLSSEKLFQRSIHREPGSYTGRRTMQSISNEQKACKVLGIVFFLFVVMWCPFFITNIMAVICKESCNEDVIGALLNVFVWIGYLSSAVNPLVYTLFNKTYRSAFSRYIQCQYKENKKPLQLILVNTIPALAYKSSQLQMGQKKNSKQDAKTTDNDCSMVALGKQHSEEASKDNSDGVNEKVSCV
Beta-2 adrenergic receptor (Homo sapiens), sequence (P07550 whole entry, looked up): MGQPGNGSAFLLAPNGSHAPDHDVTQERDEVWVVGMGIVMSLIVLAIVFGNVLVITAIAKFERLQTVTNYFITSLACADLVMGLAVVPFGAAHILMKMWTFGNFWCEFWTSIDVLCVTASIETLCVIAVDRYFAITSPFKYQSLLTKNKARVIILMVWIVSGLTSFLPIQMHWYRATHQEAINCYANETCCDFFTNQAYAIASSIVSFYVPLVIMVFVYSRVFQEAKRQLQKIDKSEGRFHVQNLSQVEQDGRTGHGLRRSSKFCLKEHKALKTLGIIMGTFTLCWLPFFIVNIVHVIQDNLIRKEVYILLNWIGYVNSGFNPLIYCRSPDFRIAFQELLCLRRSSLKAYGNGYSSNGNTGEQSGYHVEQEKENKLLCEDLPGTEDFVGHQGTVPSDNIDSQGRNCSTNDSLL
Gonadotropin-releasing hormone receptor (Homo sapiens), sequence (P30968 whole entry, looked up): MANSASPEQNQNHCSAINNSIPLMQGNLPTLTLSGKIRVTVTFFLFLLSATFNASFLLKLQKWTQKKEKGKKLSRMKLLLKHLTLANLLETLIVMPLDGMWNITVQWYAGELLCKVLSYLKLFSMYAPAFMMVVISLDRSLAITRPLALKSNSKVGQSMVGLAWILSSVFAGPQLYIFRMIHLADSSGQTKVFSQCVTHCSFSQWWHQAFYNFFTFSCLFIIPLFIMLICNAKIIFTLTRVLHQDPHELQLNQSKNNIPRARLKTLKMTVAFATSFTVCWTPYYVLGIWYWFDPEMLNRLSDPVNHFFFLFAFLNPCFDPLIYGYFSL
D(2) dopamine receptor (Homo sapiens), sequence (P14416 whole entry, looked up): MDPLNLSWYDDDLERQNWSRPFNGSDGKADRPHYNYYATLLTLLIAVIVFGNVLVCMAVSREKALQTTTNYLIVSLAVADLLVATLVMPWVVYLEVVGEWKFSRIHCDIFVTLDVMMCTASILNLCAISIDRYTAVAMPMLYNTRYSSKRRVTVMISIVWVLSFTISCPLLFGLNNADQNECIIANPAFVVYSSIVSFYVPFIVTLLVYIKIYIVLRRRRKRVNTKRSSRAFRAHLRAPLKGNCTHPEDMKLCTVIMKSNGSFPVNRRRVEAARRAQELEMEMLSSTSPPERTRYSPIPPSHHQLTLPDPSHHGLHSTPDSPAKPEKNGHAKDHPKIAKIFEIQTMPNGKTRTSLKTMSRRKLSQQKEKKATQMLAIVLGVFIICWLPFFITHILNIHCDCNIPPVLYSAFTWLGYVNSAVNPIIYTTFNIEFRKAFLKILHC

`Cc1ccc(O)c(O)c1`: the Potency in [1] was 66.6 µM (active). For the same compound, the Potency result in [2], in [3], in test [4], in test [5], in test [6] and in test [7] was “inactive” throughout. For the same compound, the Potency result in test [8], in [9], in test [10], in test [11], in test [12] and in [13] was “inactive” in each case. In addition, in test [14], the Potency entry is “inactive”.

Consider `CCCCCCC(O)CCCCCCCCCCC(=O)O` (stereo unspecified), for which the Potency entry in test [1], in [2], in [3], in test [4], in [6] and in test [7] was “inactive” throughout. Further, the Potency entry in [15], in test [16], in [9], in test [10], in test [11] and in test [12] was “inactive” each time. The Potency result in [13], in [17], in test [14] and in test [18] was “inactive” each time. For the same compound, in test [8], the Potency is 3.9 µM (active) and inactive.

For `Cc1ccc(Nc2nccc(N(C)c3ccc4c(C)n(C)nc4c3)n2)cc1S(N)(=O)=O`, the Potency is 4.22 µM (active) in [1] and 26.6 µM (active) in test [13]. Also, the Potency result in test [2], in [3], in test [4], in test [16], in test [8] and in test [9] was “inactive” in each case. Besides, the Potency result in [10], in [11] and in test [18] was “inactive” each time.

`CCc1oc2ccccc2c1C(=O)c1cc(Br)c(O)c(Br)c1`: the Potency result in test [1], in test [2], in [3], in test [4], in test [7] and in [15] was “inactive” each time. Further, the Potency entry in test [11], in test [13], in test [14] and in test [18] was “inactive” throughout.

`COC1=C(OC)C(=O)C(CCCCCCCCCCO)=C(C)C1=O`: the Potency in test [1] was 10.6 µM (active). Also, the Potency entry in [2], in test [3], in [4], in test [6], in test [7] and in test [12] was “inactive” in each case. Further, the Potency result in [13], in [14] and in test [18] was “inactive” in each case.

As to `Clc1cccc(-c2cc(Cl)cc(Cl)c2)c1`, the Potency result in [1], in test [2], in [3], in test [4], in [6] and in test [7] was “inactive” each time. The Potency result in test [16], in [8], in [9], in [10], in test [11] and in test [12] was “inactive” throughout. The Potency result in test [13], in test [17], in [14] and in [18] was “inactive” each time.

In the case of `COP(=O)(O)OP(=O)(O)OC`, in test [1], the Potency is 24.3 µM (active). Also, the Potency result in test [2], in [3], in [4], in [6], in test [7] and in test [15] was “inactive” each time. For the same compound, the Potency result in test [16], in test [8], in [10], in [11], in [12] and in [13] was “inactive” throughout.

Regarding `CC(C)=CCOc1ccc(/C=C/C(=O)c2ccc(OCC=C(C)C)cc2OCC(=O)O)cc1`, the Potency in test [1] is 26.6 µM (active). For the same compound, the Potency result in test [2], in test [3], in test [4], in test [6], in test [7] and in test [8] was “inactive” in each case. In addition, the Potency result in test [10], in test [13], in test [17], in [14] and in test [18] was “inactive” in each case.

In the case of `Cc1c(Cl)c(=O)oc2cc(O)ccc12`, the Potency result in test [1], in [2], in [3], in [4], in [6] and in [7] was “inactive” in each case. Further, the Potency result in [15], in test [16], in [8], in test [10], in [14] and in test [18] was “inactive” throughout.

Turning to `Nc1ccc2c3c(cccc13)-c1ccccc1-2`, the Potency result in test [1], in [6], in test [7], in test [16], in [9] and in test [13] was “inactive” each time. The Potency entry in [14] and in test [18] was “inactive” throughout. The Potency is 35.1 µM (active) in test [2]; 55.5 µM (active) in test [3]; 39.3 µM (active) in [4]; 24.8 µM (active) in [8]; 49.5 µM (active) in test [10].

For the compound `COc1ccc2c(c1)c1c3n2CCN(C)C3=NCC1`, the Potency result in test [1], in [2], in [3], in test [4], in [6] and in test [16] was “inactive” in each case. In addition, the Potency entry in [8], in test [9], in test [10], in test [11], in test [13] and in test [14] was “inactive” each time. The Potency entry in [18] was “inactive”.

As to `CC(C)c1nc(CN(C)C(=O)N[C@H](C(=O)N[C@@H](Cc2ccccc2)C[C@H](O)[C@H](Cc2ccccc2)NC(=O)OCc2cncs2)C(C)C)cs1`, the Potency result in [1], in test [2], in test [3], in test [4], in test [6] and in [7] was “inactive” each time. For the same compound, the Potency entry in test [15], in test [13] and in [18] was “inactive” throughout.

As to `Cc1cc2nc3ccc(=[N+](C)C)cc-3sc2cc1N`, the Potency in [1] is 2.37 µM (active); in test [6], 11.2 µM (active). Besides, the Potency result in [2], in test [3], in test [4], in test [16], in test [9] and in [11] was “inactive” each time. The Potency result in test [12] is “inactive”.

With `COc1ccc2nc(S(=O)Cc3ncc(C)c(OC)c3C)[nH]c2c1` (stereo unspecified), the Potency in test [1] is 67.8 µM (active) and 26.6 µM (active). In addition, the Potency entry in test [2], in test [3], in test [4], in [6], in test [7] and in test [15] was “inactive” each time. In addition, the Potency result in test [12], in [13], in test [14] and in test [18] was “inactive” throughout.

As for `CCC(C(=O)NC(=O)NC(C)=O)c1ccccc1` (stereo unspecified), the Potency result in test [1], in test [2], in test [3], in [4], in test [6] and in test [7] was “inactive” each time. Also, the Potency result in test [15], in [8], in test [9], in test [10], in test [11] and in [12] was “inactive” in each case. The Potency entry in test [13], in [17], in [14] and in [18] was “inactive” each time.
